# Measured values as given in PubChem BioAssay.
# Active and inactive are the calls of the source.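 The calls were made as follows, unless noted: active = fluorescence slope after compound addition differing from the mean of all screened samples at 99.7% confidence, in either direction; inactive = the rest.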
# How the values were obtained:
# [1] = inhibitors of TNFa-induced NFkB p65 translocation, primary screen, imaging, HUVEC, MLSMR starter and 10KST1 sets (AID 438;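 active = inhibition above 20% together with a positive visual image hit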;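 also: compound added about 3h40 before a 20 min TNFalpha stimulation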;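 as to inhibition: signal is the nuclear over cytoplasmic p65 intensity ratio per well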); details: HUVEC TNFa-induced p65 nuclear translocation; cell count: measured here: nuclei count (cytotoxicity indicator), at 2.08 µM; inhibition: at 2 µM, stronger effect = higher value, 0% TNFa-plus-vehicle, 100% no-TNFa wells
# [2] = inhibitors of mutant huntingtin aggregation, primary screen, imaging, exon1htt(103Q)mCFP cells, high-content imaging (AID 483;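 active = visual image review flags a hit and inhibition of aggregation exceeds 20%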;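 also: compound exposure lasted 3 days before fixation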;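 as to nuclei count: percent of the per-plate median nuclei count of sample wells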); details: exon1htt(103Q)mCFP cell line, aggregate imaging, at 2 µM; inhibition of aggregation: stronger effect = higher value; nuclei count: measured here: cell count, toxicity
# [3] = inhibitors of E-selectin induction by TNFa, primary screen, imaging, HUVEC, immunofluorescence, MLSMR starter and 10KST1 sets (AID 487;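 active = visually confirmed hit in the image check and inhibition above 20%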;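 as to inhibition: signal is fraction of cell area covered by stained E-selectin grains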;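 as to nuclei count: 100% = median nuclei count of all wells on the same plate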); details: HUVEC TNFalpha-induced E-selectin immunofluorescence imaging, at 2 µM; inhibition: stronger effect = higher value; nuclei count: measured here: cell number, toxicity
# [4] = target: Voltage-gated potassium channel subunit beta-2 (Rattus norvegicus) (UniProt P62483); test: KvBeta enzyme negative modulators, primary screen, biochemical, NADPH fluorescence (AID 622;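 active = fluorescence slope higher than the sample average by over 3 SD, cut at about -0.22 in these data, passing the limit was not always enough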;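 also: slope of raw intensity against log time taken from 70 to 1610 s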); details: recombinant KvBeta, 4-cyanobenzaldehyde reduction, at 10 µM, stronger effect = higher value
# [5] = target: Voltage-gated potassium channel subunit beta-2 (Rattus norvegicus) (UniProt P62483); test: KvBeta positive modulators, primary screen, biochemical, NADPH fluorescence (AID 623;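 active = NADPH fluorescence slope more negative than the mean of all samples by about 3 SD, 99.7% confidence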;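 also: fluorescence intensity change per second fitted from 20 to 320 s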); details: Recombinant KvBeta, NADPH fluorescence decrease slope, 10 min; at 10 µM; stronger effect = lower value
# [6] = target: Alpha-2C adrenergic receptor (Homo sapiens) (UniProt P18825); test: modulators of alpha2C/GIRK thallium flux, primary screen, cell-based, HEK293 alpha2C/GIRK1/2 (AID 624); details: thallium flux BTC fluorescence, at 10 µM, actives lie on both sides;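 also: slope of fluorescence ratio to pre-addition baseline per second over 15 to 24 s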
# [7] = inhibitors of Sendai virus-induced IRF3 signaling, primary screen, TLR/RLR signaling modifier project, cell-based, Sendai virus stimulus, luciferase, 10K MLSCN set (AID 602276;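 active = inhibition at or above 50% at 10 µM; inactive = inhibition below 50%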;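 also: firefly luciferase from ISG56 promoter only with Renilla not read in this screen; 0% = Sendai virus plus DMSO and 100% = medium plus DMSO without virus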); details: HEK293 RL24 IRF3 luciferase reporter, at 10 µM, stronger effect = higher value
# [8] = inhibitors of poly I:C-induced TLR3 signaling, primary screen, cell-based, poly I:C stimulus, luciferase, 10K MLSCN set (AID 602277;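 active = inhibition of the reporter signal at or above 50%; inactive = inhibition below 50%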); details: HEK293-TLR3 RL24 IRF3 luciferase reporter, at 10 µM, stronger effect = higher value
# Chain of Voltage-gated potassium channel subunit beta-2 (Rattus norvegicus) (P62483 whole entry, looked up): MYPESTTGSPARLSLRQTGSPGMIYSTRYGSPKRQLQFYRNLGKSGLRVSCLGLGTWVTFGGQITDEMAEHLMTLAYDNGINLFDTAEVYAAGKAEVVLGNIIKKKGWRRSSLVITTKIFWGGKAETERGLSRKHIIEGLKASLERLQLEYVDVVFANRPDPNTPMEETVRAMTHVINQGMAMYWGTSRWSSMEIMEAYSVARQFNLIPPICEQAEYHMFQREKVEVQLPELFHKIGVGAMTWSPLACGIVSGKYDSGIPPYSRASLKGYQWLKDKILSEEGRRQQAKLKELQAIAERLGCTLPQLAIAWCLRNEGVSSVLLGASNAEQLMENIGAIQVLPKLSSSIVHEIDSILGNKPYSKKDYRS
# Chain of Alpha-2C adrenergic receptor (Homo sapiens) (P18825 whole entry, looked up): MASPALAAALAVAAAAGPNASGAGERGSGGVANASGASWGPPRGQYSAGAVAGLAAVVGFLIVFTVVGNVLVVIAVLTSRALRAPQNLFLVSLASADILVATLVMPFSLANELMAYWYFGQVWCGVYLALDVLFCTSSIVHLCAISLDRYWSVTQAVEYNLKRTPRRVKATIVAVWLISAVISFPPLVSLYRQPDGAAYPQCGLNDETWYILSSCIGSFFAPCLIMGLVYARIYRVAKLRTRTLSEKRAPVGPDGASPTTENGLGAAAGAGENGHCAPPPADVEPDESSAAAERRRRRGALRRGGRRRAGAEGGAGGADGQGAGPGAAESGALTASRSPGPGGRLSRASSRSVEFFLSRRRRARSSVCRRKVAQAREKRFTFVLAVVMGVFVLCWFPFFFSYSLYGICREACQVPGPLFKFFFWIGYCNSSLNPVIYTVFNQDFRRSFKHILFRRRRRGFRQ
Structure (SMILES),cell count [1],inhibition [1],inhibition of aggregation [2],nuclei count [2] [%],inhibition [3],nuclei count [3] [%],fluorescence slope [4],NADPH fluorescence slope [5],slope [6],inhibition [7],inhibition [8]
Cc1ccc(N(C)C(=O)N2CCN(c3ccccn3)CC2)cc1,525,-0.8% (inactive),30.2% (inactive),59.5,-41% (inactive),97.6,-0.59 (inactive),-2.8e-05 (inactive),0.00868 (inactive),5.03% (inactive),27.2% (inactive)
COc1ccccc1CNC(=O)C1CCCN(S(=O)(=O)c2cccc3cccnc23)C1 (stereo not drawn),783,-5.1% (inactive),-33.4% (inactive),102,-38.9% (inactive),108,-0.592 (inactive),-5.8e-05 (inactive),0.00706 (inactive),3.46% (inactive),26.9% (inactive)
O=C(C1CCCCC1)N1CCC(c2nc3c(nnn3Cc3c(F)cccc3Cl)c(=O)[nH]2)CC1,413,-4.6% (inactive),-15.9% (inactive),116,-110% (inactive),249,-0.454 (inactive),-0.000123 (inactive),0.00666 (inactive),6.04% (inactive),27% (inactive)
Cc1ccccc1NC(=O)CSc1nc(N)c(C#N)c(-c2cccs2)c1C#N,440,-0.3% (inactive),-16.8% (inactive),110,-12.2% (inactive),98.8,-0.475 (inactive),-4.8e-05 (inactive),0.00696 (inactive),11.6% (inactive),14.3% (inactive)
COc1ccc(Cl)cc1Nc1nc(NCCO)nc(N2CCCC2)n1,390,-4.3% (inactive),5.8% (inactive),95.9,-6% (inactive),112,-0.595 (inactive),-2.1e-05 (inactive),0.00689 (inactive),11.5% (inactive),16.2% (inactive)
CN=C(Nc1cc(C)nn1-c1ccccc1)c1ccccc1,455,0.5% (inactive),-5.8% (inactive),114,23% (inactive),90.5,-0.519 (inactive),-2.6e-05 (inactive),0.00474 (inactive),12.8% (inactive),17.1% (inactive)
Cc1cc(C(=O)NCCCc2ccccc2)no1,765,-8.2% (inactive),0% (inactive),105,-58% (inactive),120,-0.358 (inactive),-1.1e-05 (inactive),0.00425 (inactive),-11.5% (inactive),-13.4% (inactive)
Cc1ccc(-c2cc(C(F)(F)F)n3nc(C(=O)N4CCCC4)cc3n2)cc1,336,5.5% (inactive),13.3% (inactive),107,-148% (inactive),127,-0.512 (inactive),-1.4e-05 (inactive),0.00691 (inactive),-0.996% (inactive),-25.5% (inactive)
CCc1nc(SCC(=O)NCc2ccco2)c2c3c(sc2n1)CCCC3,586,-2.1% (inactive),14.8% (inactive),85.9,-21.9% (inactive),116,-0.466 (inactive),-1.1e-05 (inactive),0.00647 (inactive),15.3% (inactive),20.6% (inactive)
CCOc1ccc(NC(=O)CSc2nnc(Cc3cccn3C)n2-c2ccc(OC)cc2)cc1,366,-0.3% (inactive),0.9% (inactive),98,-103% (inactive),117,-0.489 (inactive),1.6e-05 (inactive),0.0062 (inactive),-4.09% (inactive),-3.93% (inactive)
O=C(O)CCNc1nc(-c2ccccc2)nc2ccccc12,619,-7.6% (inactive),-14.3% (inactive),103,-28.1% (inactive),127,-0.579 (inactive),3e-05 (inactive),0.00675 (inactive),-3.96% (inactive),7.69% (inactive)
Cc1ccc(CNC(=O)C2CCCN(S(=O)(=O)c3cnc[nH]3)C2)cc1 (stereo not drawn),768,-11% (inactive),-30.5% (inactive),102,-23.4% (inactive),92.7,-0.538 (inactive),-1.6e-05 (inactive),0.00735 (inactive),-2.34% (inactive),15.9% (inactive)
CCCC1(CCC)NC(=O)NC1=O,548,-3.3% (inactive),-41.1% (inactive),65.5,-34.4% (inactive),107,-0.491 (inactive),-4.7e-05 (inactive),0.00587 (inactive),6.49% (inactive),14.1% (inactive)
O=C(CSCc1ccccn1)Nc1ccccc1,312,-8% (inactive),21.9% (inactive),95.1,4.8% (inactive),98.8,-0.437 (inactive),-4.9e-05 (inactive),0.00582 (inactive),-30.9% (inactive),-49% (inactive)
CC1Cc2nc(SCC(=O)Nc3ccc(F)cc3F)n(C)c(=O)c2S1 (stereo not drawn),366,-0.6% (inactive),-7.8% (inactive),104,0.8% (inactive),113,-0.587 (inactive),-3.7e-05 (inactive),0.00486 (inactive),15.3% (inactive),11.8% (inactive)
CCc1ccccc1OCCCCN1CCCC1,454,-4.1% (inactive),10.6% (inactive),89.5,-88.7% (inactive),75.1,-0.518 (inactive),-4.4e-05 (inactive),0.00548 (inactive),-4.55% (inactive),-12.9% (inactive)
O=C(C(c1ccccc1)c1ccccc1)N1CCN(Cc2ccccn2)CC1,357,-7.5% (inactive),3.4% (inactive),98.4,-11.4% (inactive),107,-0.369 (inactive),-1.3e-05 (inactive),0.00484 (inactive),5.9% (inactive),18.2% (inactive)
Cc1c(NC(=O)CSc2nnc3sc4ccccc4n23)c(=O)n(-c2ccccc2)n1C,655,1% (inactive),16.2% (inactive),98.3,-24.3% (inactive),101,-0.555 (inactive),6.7e-05 (inactive),0.00649 (inactive),19.4% (inactive),24.6% (inactive)
O=C(CSc1nnc(CNC(=O)c2cccs2)o1)NC1CCCC1,613,-14.4% (inactive),10.3% (inactive),93.1,-2.3% (inactive),123,-0.318 (inactive),-5e-05 (inactive),0.00569 (inactive),16.7% (inactive),12.5% (inactive)
CCOC(=O)c1ccccc1NC(=O)CSc1nnc(COc2ccccc2C)n1C,667,14.9% (inactive),11.9% (inactive),97.3,45.4% (inactive),100,-0.346 (inactive),-4.2e-05 (inactive),0.00577 (inactive),16.9% (inactive),22.9% (inactive)
CCOc1ccc2nc(NC(=O)C3CCCN(S(=O)(=O)c4c(C)noc4C)C3)sc2c1 (stereo not drawn),674,-4% (inactive),-0.7% (inactive),108,-7.3% (inactive),114,-0.592 (inactive),-1.1e-05 (inactive),0.00699 (inactive),-4.49% (inactive),-47.9% (inactive)
CCOC(=O)CCc1c(C)nc2cc(-c3ccc(F)cc3)[nH]n2c1=O,249,-7.1% (inactive),3% (inactive),85,-8.7% (inactive),107,-0.457 (inactive),-3.9e-05 (inactive),0.00335 (inactive),-3.01% (inactive),22.2% (inactive)
CSc1ccccc1N=CC1=C(O)CC(C)(C)CC1=O,483,7.1% (inactive),2.4% (inactive),104,-4.9% (inactive),119,-0.461 (inactive),-0.000148 (inactive),0.00576 (inactive),5.59% (inactive),17.7% (inactive)
CCCCC(O)(C(NC=O)C(=O)OC)C(F)(F)F (stereo not drawn),703,-10.7% (inactive),12.7% (inactive),67.6,-10.7% (inactive),113,-0.489 (inactive),9.5e-07 (inactive),0.00464 (inactive),22% (inactive),16% (inactive)
COc1ccc(-n2ncc3c(N4CCC(C)CC4)ncnc32)cc1,575,-1.3% (inactive),17.5% (inactive),121,-10.8% (inactive),110,-0.572 (inactive),-5e-05 (inactive),0.00789 (inactive),9.66% (inactive),-67.2% (inactive)
Cn1cnc2cc(NC(=O)c3ccc(Cl)cc3)ccc21,829,6.9% (inactive),22.8% (inactive),74.5,3.1% (inactive),106,-0.387 (inactive),2.4e-05 (inactive),0.00603 (inactive),-39.3% (inactive),-143% (inactive)
CC(C)CCNC(=O)C1CCN(C(=O)N(C)C)CC1,556,7% (inactive),13.3% (inactive),53.8,-28.5% (inactive),104,-0.359 (inactive),-4.6e-05 (inactive),0.00555 (inactive),8.09% (inactive),19.5% (inactive)
O=C(CSc1nnnn1-c1ccccc1)c1cc2ccccc2oc1=O,788,-8.3% (inactive),-9.6% (inactive),124,-39.8% (inactive),117,-0.647 (inactive),-1.4e-05 (inactive),0.00672 (inactive),1.78% (inactive),-14.1% (inactive)
